# Bioassay records deposited in PubChem BioAssay by National Center for Advancing Translational Sciences (NCATS).
# An excerpt weighted towards active compounds, which were near 2.1% of everything screened.
# Abeta rescue: compounds reversing amyloid beta toxicity in yeast | 410,000 tested, 0.063% active | yeast expressing A-beta42, growth rescue, OD600, 48 h; response scale: 0% DMSO, 100% iron-clioquinol control | Potency, µM (top dose mostly 46.1 µM), usual class: activators; further: nearly all actives have a fitted effect of over 55% in size
#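 Growth rescue measured by 600 nm absorbance after 48 h yeast culture at 30 C with compound. Values normalized between DMSO and an equimolar ferric chloride plus clioquinol control.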
# TDP43 rescue: inhibitors of TDP-43 toxicity in yeast; TDP-43 expressing yeast growth rescue, BacTiter-Glo, 24 h; Potency, µM (titrated, usually from 46.1 µM), most hits filed as activators; 410,000 tested, 1.8% active; further: nearly all actives have a fitted effect of over 50% in size
#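 Growth rescue of TDP-43-toxic yeast measured as ATP luminescence (BacTiter-Glo). Cells grown to mid-log in raffinose, induced in galactose at OD600=0.02, exposed to compound 24 hr at 30 deg C.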
# FUS suppressor: suppressors of FUS proteinopathy in yeast; S. cerevisiae FUS-expressing, growth rescue, OD600, 24 h; Potency, µM (doses to about 76.6 µM), most hits filed as activators; 390,000 tested, 0.24% active; further: nearly all actives have a fitted effect of over 55% in size
#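 Compound concentration series was pinned onto galactose-induced FUS-expressing yeast seeded at OD 0.005. Plates sat 24hr at 30C; absorbance at 600 nm gave growth. DMSO served as background control.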
# aSyn rescue: alpha-synuclein toxicity inhibition in yeast | AID 652106 | Yeast expressing alpha-synuclein, growth rescue, BacTiter-Glo, 24 h | 370,000 tested, 0.14% active | Potency, µM (titrated, usually from 46.1 µM), hits mostly activators; further: nearly all actives have a fitted effect of over 65% in size
#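 Screening used galactose-induced yeast with toxic alpha-synuclein levels, exposed to compound for 24 hr at 30 deg C. Cell growth, read with BacTiter-Glo luminescence, gave the measured signal.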
# Numbers stand for hits; - = inactive; ? = inconclusive; . = no result given; [ ] = another dose, or the depositor's remark. The call rests on the fitted dose curve; in most records, active means well fitted curve in the direction sought with a large enough effect; inconclusive means small, poorly fitted or top-dose-only effect, or another doubt; inactive means no such curve, though single readings can be large; an effect the other way counts as inactive or inconclusive.
SMILES,Abeta rescue,TDP43 rescue,FUS suppressor,aSyn rescue
COc1ccc(S(=O)(=O)N(C)C[C@H]2Oc3ccc(NC(=O)Cc4ccccc4)cc3C(=O)N([C@H](C)CO)C[C@@H]2C)cc1,-,-,28µM,-
COc1ccccc1C(=O)NCCSCc1ccccc1Cl,-,13µM,-,-
CC(C)C[C@H](NC(=O)OC(C)(C)C)c1nnc(SCC(=O)Nc2ccc(Br)cc2)o1,-,0.32µM,-,-
S=C(c1ccc(-c2cc(Cl)ccc2Cl)o1)N1CCOCC1,-,13µM,-,-
O=C(COC(=O)c1nc(Cl)ccc1Cl)Nc1ccc(Cl)cc1,-,16µM,-,-
O=C(Nc1nc(-c2cccs2)c(-c2ccccc2)s1)c1ccco1,-,12.6µM,-,-
COc1cc(Cl)ccc1OCc1cc(C(=O)NCC(C)(C)N2CCOCC2)no1,-,-,-,-
CN1CCN(c2nc(C(N)=O)cc(-c3ccccc3)n2)CC1,-,-,-,-
CC(=O)Nc1ccc(Sc2ncccc2C(=O)Nc2ccc(OC(F)(F)F)cc2)cn1,-,-,.,-
Cc1cccc(C)c1NC(=O)C1(C)CSCC(=O)N1CC(C)C (stereo unspecified),-,-,-,-
CN(Cc1ccccc1)c1ccc(C(=O)O)cc1[N+](=O)[O-],-,16µM,-,-
O=C(c1cc(-c2ccccc2)nc2ccccc12)N1CCN(c2ccccc2O)CC1,-,?,?,-
Cc1cccnc1NS(=O)(=O)c1ccccc1,-,-,-,-
Cc1ccc(Cc2nc3ccccc3nc2SCC(=O)NCCC(C)C)cc1,-,?,-,.
Cc1cccc(CSc2nnc(-c3ccco3)n2C)c1,-,-,-,-
COc1cc(/C=C/C(=O)OCC(=O)Nc2cc(S(=O)(=O)N3CCCCC3)ccc2C)ccc1O,-,-,25µM,-
Cc1ccccc1NCc1ccc(O)c2ncccc12,-,-,-,-
CCOc1ccc(NS(=O)(=O)c2ccc(NC(=O)C3CC3)cc2)cc1,-,-,-,-
Cc1nc2ccccc2nc1Nc1cccc(Cl)c1,?,13µM,-,-
N#C/C(C(N)=O)=c1/ccc2c(c1)N1C3=C(CCCC3)CC3CCCCC31N=2 (stereo unspecified),-,-,-,?
COc1ccccc1-c1cc(C(F)(F)F)nc(S(=O)(=O)CCCC(=O)Nc2cccnc2Cl)n1,-,13µM,-,-
CN(/N=C/c1ccc(O)cc1O)c1ncc(C(F)(F)F)cc1Cl,?,35µM,-,-
COc1ccccc1CNC(=O)C(=O)NCC(c1cccs1)S(=O)(=O)c1ccc(F)cc1 (stereo unspecified),-,-,28µM,.
O=C(c1ccco1)N1CCN(Cc2ccccc2F)CC1,?,-,-,-
CCN(CC)c1ccc(C2Nc3ccccc3-c3cc(C)nn32)cc1 (stereo unspecified),-,?,-,.
SMILES,Abeta rescue,TDP43 rescue,FUS suppressor,aSyn rescue
CCOC(=O)CSc1n[nH]c(NC(=O)c2cccc(C)c2)n1,-,-,-,-
CCOC(=O)c1ccc(NC(=O)c2nn(C)cc2Br)cc1,-,-,-,-
COc1ccc2cc(CCNC(=O)CC(C)(C)C)c(=O)[nH]c2c1,-,-,-,-
Nc1cc([N+](=O)[O-])ccc1OCc1ccccc1,-,?,.,-
COc1cc(OC)c(OC)cc1/C=C1\CC(C)C/C(=C\c2cc(OC)c(OC)cc2OC)C1=O (stereo unspecified),-,-,25µM,-
CCOC(=O)c1ccc(S(=O)(=O)Nc2cc(C(C)(C)C)no2)cc1,-,12.6µM,-,-
O=C(CCCc1cccs1)Nc1nccs1,-,-[9.22 µM],-,-
Cc1ccccc1N=C1SC(CC(=O)Nc2ccc3ccccc3c2)C(=O)N1Cc1ccccn1 (stereo unspecified),-,28µM,-,?
Cc1ccc(C(=O)OCC(=O)NCC2COc3ccccc3O2)cc1 (stereo unspecified),?,?,-,-
COc1ccc(CC(=O)O/N=C(\N)Cc2ccc(OC)cc2)cc1,-,11µM,-,-
COc1cc(Nc2nc(-c3ccccc3)c3cc(C)ccc3n2)cc(OC)c1OC,-,20µM,-,-
C=CCNC(=O)c1ccc(CSc2nc3ccccc3s2)cc1,-,18µM,-,-
COC(=O)c1c(NC(=O)C2(C)Cc3ccccc3C(=O)O2)sc2c1CCCC2 (stereo unspecified),-,-,4µM,-
O=C(CSc1ccc2c(c1)OCCO2)Nc1ccc(Br)cn1,-,13µM,-,-
CCC(C)c1ccccc1NC(=O)COc1ccc(-n2cnnn2)cc1 (stereo unspecified),-,-,-,-
CCOC(=O)C1CCN(C(=O)c2ccc(C)c(NC(=O)c3nsc4ccccc34)c2)CC1,-,35µM,?,.
CC(C)=NNc1nc(-c2ccc([N+](=O)[O-])cc2)cs1,-,13µM,-,-
O=C(Nc1cccc(C(F)(F)F)c1)Nc1ccon1,-,20µM,-,-
Cc1ccccc1CS(=O)(=O)c1ncc(Cl)c(C(=O)Nc2nnc(C(C)C)s2)n1,-,11µM,-,.
O=C(COc1ccc(Br)cc1CNC1CCCCC1)NCCc1ccccc1,-,-,-,-
Cc1ccc(Cl)cc1NC(=O)COC(=O)CC1CCCCC1,?,12.6µM,-,-
O=C(CSc1nnc(CNc2ccc(Cl)cc2)o1)Nc1nc2c(s1)CCCC2,-,-,35µM,-
CSc1nc2ccc(NS(=O)(=O)c3cccc(Cl)c3Cl)cc2s1,-,32µM,?,-
CCCCCc1cc(O)c2c(C)cc(=O)oc2c1,-,3.2µM,-,-
COc1ccc(N2CC(C(=O)N/N=C/c3cccs3)CC2=O)cc1 (stereo unspecified),-,?,-,-
SMILES,Abeta rescue,TDP43 rescue,FUS suppressor,aSyn rescue
CSc1ccccc1NC(=O)c1cccc(S(=O)(=O)N2CCN(C)CC2)c1,-,-,.,-
O=C(CC(NC(=O)c1ccccc1Cl)c1ccccc1)NCCc1ccc(Cl)cc1 (stereo unspecified),-,-,.,-
COc1ccc(CCNC(=O)CCN2C(=O)COc3ccc(C)cc32)cc1OC,-,8.91µM,?,-
O=C(Nc1ccc(-n2cnnn2)cc1)C1CCCCC1,-,-,-,-
COc1ccc(NC(=O)Nc2ccc3c(c2)C(=O)N([C@H](C)CO)C[C@H](C)[C@@H](CN(C)Cc2ccc(Cl)c(Cl)c2)OCCCC[C@@H](C)O3)cc1,-,-,?,-
COc1ccccc1-c1c(C#N)c(N)nc2c1CCc1ccccc1-2,-,20µM,?,-
Cc1nc2nc(SCC(=O)NCCc3ccccc3)nn2c(C)c1Cc1c(F)cccc1Cl,-,22µM,?,.
Oc1cccc2ccc(/C=C/c3ccccc3Br)nc12,?,-,-,?
COc1ccc(N(CC(=O)NC2CCCCC2)C(=O)CCCC(=O)Nc2ccccn2)cc1,-,-,-,-
COc1cc(F)cc(-c2ccc3c(c2)c(-c2cccs2)c(-c2cc(OC)cc(OC)c2)n3C)c1,-,-,-,-
CCn1cc(CN2CCCC(CO)(Cc3cccc(Cl)c3)C2)cn1 (stereo unspecified),-,-,-,-
OC(COc1ccc(Cl)cc1Cl)Cn1ccnc1 (stereo unspecified),-,-,-,-
CCN(C(=O)COC(=O)c1ccco1)c1cccc2ccccc12,-,?,-,?
Cc1ccc(S(=O)(=O)N(CC(=O)N2CCN(c3ccc(F)cc3)CC2)C2CCCCC2)cc1,-,20µM,?,-
Cc1ccc(CNC(=O)c2ccc(N3CCC4(CC3)CC(c3cccc(Br)c3)=NO4)c(NC(=O)c3ccc(Br)cc3)c2)cc1,-,-,-,?
O=C(Oc1cccc(-n2cnnn2)c1)C1CCCCC1,-,11.2µM,-,.
Brc1cccc(-c2nc3ccc(Br)cn3c2Cc2ccccc2)c1,-,28µM,-,-
